Test results as given in PubChem BioAssay AID1779 (Sanford-Burnham Center for Chemical Genomics, 2009).
Among all 290,000 compounds or so, about 160 (0.055%) were called active. What follows is part of a selection rich in actives, with near analogues and random picks from the rest. Unmarked numbers belong to inactive results. Cut-off read from the data, not from the text of the source: active = inhibition above about 50%; inactive = the rest.

target: Tyrosine-protein phosphatase non-receptor type 22 (Homo sapiens) (UniProt Q9Y2R2); test: inhibitors of LYP phosphatase, biochemical, fluorescence intensity, uHTS (AID 1779); details: recombinant LYP phosphatase, at 11.5 µM, hits give high values;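 note: plate controls were vehicle with enzyme for no effect and no enzyme for full effect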
Sequence (Q9Y2R2 whole entry, looked up): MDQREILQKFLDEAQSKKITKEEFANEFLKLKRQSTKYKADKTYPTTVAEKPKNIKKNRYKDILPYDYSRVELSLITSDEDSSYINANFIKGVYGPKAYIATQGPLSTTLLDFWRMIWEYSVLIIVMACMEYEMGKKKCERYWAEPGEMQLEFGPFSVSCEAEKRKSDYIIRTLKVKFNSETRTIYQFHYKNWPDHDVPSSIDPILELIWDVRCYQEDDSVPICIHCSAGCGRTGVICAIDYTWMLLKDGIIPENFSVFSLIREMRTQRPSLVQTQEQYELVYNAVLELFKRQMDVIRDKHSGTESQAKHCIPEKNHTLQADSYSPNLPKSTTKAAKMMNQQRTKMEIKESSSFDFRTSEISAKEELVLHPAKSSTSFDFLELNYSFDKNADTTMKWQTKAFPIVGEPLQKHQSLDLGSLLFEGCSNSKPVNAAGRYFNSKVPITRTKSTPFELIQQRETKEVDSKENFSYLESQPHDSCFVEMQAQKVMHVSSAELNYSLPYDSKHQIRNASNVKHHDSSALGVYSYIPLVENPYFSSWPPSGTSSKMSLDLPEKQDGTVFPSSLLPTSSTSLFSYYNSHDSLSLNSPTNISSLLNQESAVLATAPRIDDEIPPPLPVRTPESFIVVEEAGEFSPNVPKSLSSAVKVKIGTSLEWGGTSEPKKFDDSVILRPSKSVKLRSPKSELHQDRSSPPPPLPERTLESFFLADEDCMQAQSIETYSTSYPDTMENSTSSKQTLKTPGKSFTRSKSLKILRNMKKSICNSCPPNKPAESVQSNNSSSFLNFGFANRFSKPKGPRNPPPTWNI

Row | Structure (SMILES) | inhibition
1 | COc1ccc(S(=O)(=O)N2CCc3ccccc32)cc1C(=O)OCc1c(C)noc1C | 1%
2 | CCn1c(N)nc2c1c(=O)n(C)c(=O)n2C | 0.4%
3 | COCCn1c(=N)c(S(=O)(=O)c2ccc(Br)cc2)cc2c(=O)n3ccccc3nc21 | 67.5% (active)
4 | Brc1ccc(C2Nc3cccc4cccc(c34)N2)o1 | 80.6% (active)
5 | O=C1CC(N2CCN(c3cccc(C(F)(F)F)c3)CC2)C(=O)N1c1ccc(F)cc1 (centres undefined) | 4.8%
6 | COCCN1C(=O)/C(=C2/C(=O)N(CC(=O)Nc3ccccc3Cl)c3ccccc32)SC1=S | -3.5%
7 | CCC(C)NCCOCCOc1ccc(Cl)c2ccccc12 (centres undefined) | 1.1%
8 | O=C(O)c1cccc(-n2cccc2/C=C2/NC(=O)N(c3cccc(Cl)c3)C2=O)c1 | 0.3%
9 | O=C(O)C1CCC(N2C(=O)c3cccc([N+](=O)[O-])c3C2=O)CC1 (centres undefined) | -7.1%
10 | COc1ccccc1N1CCN(C(=O)C2CCN(C(=O)c3ccccc3Cl)CC2)CC1 | 69.4% (active)
11 | COc1ccccc1CC(=O)Nc1ccc(S(=O)(=O)N2CCN(C)CC2)cc1 | -10.4%
12 | O=C(NCc1ccccc1)C(c1ccccc1F)N(CC1CCCO1)C(=O)c1ccccn1 (centres undefined) | -7.1%
13 | CN(C)S(=O)(=O)N1CCN(S(=O)(=O)c2ccc3ccccc3c2)CC1 | 71.6% (active)
14 | Cc1cccn2c(=O)c3cc(C(=O)NC4CCCCC4)c(=N)n(CCN4CCOCC4)c3nc12 | -35.6%
15 | CCOC(=O)N1CCN(S(=O)(=O)c2cc(Br)cc3c2N(C(C)=O)C(C)C3)CC1 (centres undefined) | 3%
16 | CC(=O)CCS(=O)(=O)c1ccc(NC(C)=O)cc1 | -5.5%
17 | CSCC[C@H](NC(=O)Nc1cccc(C(F)(F)F)c1)C(=O)O | 61.2% (active)
18 | Cc1cccc(NC(=O)CN2CCOCC2)c1C | -9.5%
19 | Cc1ccc2c(c1)N(C(=O)CCC(=O)NCc1cccc(Br)c1)CC(C)O2 (centres undefined) | 90.4% (active)
20 | Cc1cc(C)nc(NC(=O)c2cc(-c3ccc(C)s3)nc3ccccc23)c1 | 79.7% (active)
21 | CC(NC(=O)CN1CCN(c2ccccc2F)CC1)c1ccccc1 (centres undefined) | -13%
22 | Cc1cnc2cc(Cl)c(Cl)cc2n1 | -3.4%
23 | COc1ccc(C2C(C(=O)N3CCCC3)c3cc(OC)c(OC)cc3C(=O)N2C)cc1OC (centres undefined) | -1.1%
24 | NS(=O)(=O)c1cc(C(=O)OCC(=O)N2CCOCC2)ccc1Cl | -4%

Row | Structure (SMILES) | inhibition
25 | CCN(CCO)Cc1csc2ccc(Cl)cc12 | -3.3%
26 | COCCn1nnnc1C(c1cccc(C(F)(F)F)c1)N1CCOCC1 (centres undefined) | -7%
27 | COc1cc(OC)cc(C(=O)NCCN2C(=O)S/C(=C\c3cccs3)C2=O)c1 | 0.8%
28 | CCc1cc(-c2n[nH]c(=S)n2CC(C)C)cs1 | 5.1%
29 | COc1ccc(C(CC(=O)N2CCCCC2)c2c(OC)cc(OC)c3ccc(=O)oc23)cc1 (centres undefined) | -2.3%
30 | CCN(CC)CCN(Cc1cc2cc3c(cc2[nH]c1=O)OCCO3)C(=S)NCCCOC | -16.1%
31 | CN1CCN(S(=O)(=O)c2ccc3ccccc3c2)CC1 | -4.3%
32 | O=C(O)C1Nc2c(O)cccc2C2C=CCC12 (centres undefined) | 52% (active)
33 | COc1cc(/C=C(\C#N)C(=O)Nc2cccc(C(=O)O)c2)ccc1OCc1ccc(C)cc1 | -1.7%
34 | CCOC(=O)COc1c(/C=N\O)cc(Cl)cc1OC | -4.2%
35 | O=C(COc1ccc(Cl)cc1Cl)Nc1ccc(Cl)cn1 | -4.3%
36 | CCOC(=O)c1c(C)[nH]c(C)c1C(=O)CSc1nc2ccccc2n1CC | -7.1%
37 | CCn1c(SCC(=O)N/N=C(/C)c2ccncc2)nc2ccccc21 | -6.6%
38 | CC(C)c1c(O)c2c(n(-c3ccccc3)c1=O)CCCC2 | 1%
39 | CC1=NN(C(=O)c2ccc(Cn3ccc([N+](=O)[O-])n3)cc2)C(O)(C(F)(F)F)C1 (centres undefined) | 63.4% (active)
40 | c1coc(C2Nc3cccc4cccc(c34)N2)c1 | 18.4%
41 | N#CCN(CC#N)C(=O)C1c2ccccc2Oc2ccccc21 | -3.9%
42 | CCn1cc(CNC(=O)c2cccc([N+](=O)[O-])c2)cn1 | -11.2%
43 | CC(=O)N1c2c(cc(Br)cc2S(=O)(=O)N2CCCCC2)CC1C (centres undefined) | -0.1%
44 | CCC(=O)NC(=S)Nc1ccc(NC(=O)COc2ccccc2)cc1 | -2.2%
45 | CCN1C(=O)C(CC(=O)Nc2ccc(OC)cc2)N(CCN2CCOCC2)C1=S (centres undefined) | -9.2%
46 | CCOc1ccc(C2C(C#N)=C(N)Oc3cc(C)n(CCN4CCOCC4)c(=O)c32)cc1OCC (centres undefined) | 61.4% (active)
47 | CCC(=O)Nc1ccc(/C(C)=N/NC(=O)c2c(-c3ccccc3Cl)noc2C)cc1 | -2.5%
48 | c1ccc2c(CN3CCOCC3)csc2c1 | -4.5%

Row | Structure (SMILES) | inhibition
49 | O=C(N/N=C/c1ccccn1)c1ccc(Cl)c(Cl)c1 | 72% (active)
50 | CCOC(=O)c1cnc2c(Cl)c(Cl)ccc2c1NCCN1CCOCC1 | 59.4% (active)
51 | COc1cc2c(C#N)c(N3CCCCC3)nc(N)c2c(N)n1 | -1.1%
52 | O=C(Nc1nccs1)c1ccc(S(=O)(=O)NCC2CCCCC2)cc1 | 9.6%
53 | CCCc1cc(-c2n[nH]c(=S)n2CC(C)C)cs1 | 58.3% (active)
54 | COc1cc(/C=N\NC(=O)c2ccc(-c3ccccc3)cc2)ccc1OCC(N)=O | 3.2%
55 | CC(C)Cc1nc(S(=O)(=O)c2ccc(Cl)cc2)c(N2CCOCC2)o1 | 81.8% (active)
56 | CCN(CCCNC(=O)C1CCN(S(=O)(=O)c2cccc3nonc23)CC1)Cc1ccccc1 | -4.7%
57 | Cc1ccccc1Cc1c(C)nc2ncnn2c1C | -9%
58 | O=[N+]([O-])c1cc(Cl)cc(/C=N/n2cnnc2)c1O | 3.8%
59 | CC1=NN(C(=O)Cn2ccc([N+](=O)[O-])n2)C(O)(C(F)(F)F)C1 (centres undefined) | -3.6%
60 | O=C(Nc1ccc2c(c1)OCO2)c1ccccc1SCC(=O)N1CCCC1 | 0.1%
61 | CCC(C)[C@H](NC(=O)[C@@H]1CSC2c3ccccc3C(=O)N21)C(=O)NCC1CCCO1 (some centres undefined) | -11.5%
62 | CCc1ccc(NC(=O)CS(=O)CC(=O)NCC2OCCc3ccccc32)cc1 (centres undefined) | -6.3%
63 | O=[N+]([O-])c1cc(Br)cc(/C=N/n2cnnc2)c1O | 76.8% (active)
64 | COc1cc(/C=C2\SC(=O)N(c3ccc(Cl)cc3)C2=O)cc([N+](=O)[O-])c1O | 91.6% (active)
65 | CN(C)CCCN1C(=O)CSC1c1ccccc1 (centres undefined) | -5.4%
66 | O=C(c1ccccc1)N1CCN(C(=O)c2cccnc2)CC1 | -0.5%
67 | COc1ccc(C(=O)Nc2ccc(Cl)cc2C(=O)NCc2ccco2)cc1OC | 0.7%
68 | C#CCOc1ccc(/C=N/NC(=O)c2cccnc2)cc1OCC | 1.2%
69 | COc1ccc(-c2nc(SC)n(C(=O)c3ccco3)n2)cc1 | -4.5%
70 | COc1ccc(/C=C2\SC(=S)N(CCCC(=O)Nc3ccc(C(=O)O)cc3)C2=O)cc1OC | -1.9%
71 | Cc1ccc(C(=O)COC(=O)c2cc(=O)[nH]c3ccccc23)cc1 | -5.1%
72 | COc1cccc(OC)c1C(=O)Nc1cccc(-c2ccc3nncn3n2)c1 | -6.9%

Row | Structure (SMILES) | inhibition
73 | CCc1ccc2c(CC(=O)Nc3nnc(C4CC4)s3)coc2c1 | -7.3%
74 | COc1cc(=O)n(C)c2cc(N(C)C)ccc12 | -9.9%
75 | CCCN1C(=O)COc2ccc(C(=O)c3ccccc3C(=O)O)cc21 | -4.6%
76 | COc1ccc(Cc2nnc(NC(=O)c3ccccc3Cl)s2)cc1OC | -9.8%
77 | Brc1cc2c(cc1CN1CCc3ccccc3C1)OCO2 | -4.6%
78 | COc1cc(/C=C2\SC(=O)N(Cc3ccc(F)cc3)C2=O)cc([N+](=O)[O-])c1O | 0.7%
79 | C=CCNc1nc(C(F)(F)F)nc2c1nnn2Cc1ccccc1Cl | -2.4%
80 | Cc1ccc(C(=O)O)cc1NC(=O)c1ccc2c(c1)C(=O)N(c1ccc([N+](=O)[O-])cc1)C2=O | 50.3% (active)
81 | NS(=O)(=O)c1ccc(NC(=O)C2C3C=CC(C3)C2C(=O)O)cc1 (centres undefined) | -7.2%
82 | C/C(=N\NC(=O)C(=O)Nc1cccc(Cl)c1C)c1ccncc1 | -8%
83 | FC(F)(F)c1cc(Cl)c2nnc(-c3cccnc3)n2c1 | -4.4%
84 | O=C(O)CCCNc1cc(N2CCN(C(=O)c3ccco3)CC2)c2noc3c2c1C(=O)c1ccccc1-3 | 2.4%
85 | Cc1cccc(C)c1Nc1nnc(SC/C(O)=C(\C#N)c2nc3ccccc3[nH]2)s1 | 4.2%
86 | O=C(Cc1cccs1)N1CCN(c2ccc(F)cc2)CC1 | -8.1%
87 | Clc1ccc2scc(CN3CCCCC3)c2c1 | -6.7%
88 | O=C(CCN1C(=O)c2ccccc2C1=O)NCc1ccco1 | -4.2%
89 | CCOC(=O)c1ccc(NC(=S)Nc2ccccc2)cc1 | -5.5%
90 | CN(CC(=O)Nc1ccc(F)cc1)C(=O)CSc1nc2ncc(Cl)cc2[nH]1 | -4.4%
91 | O=C(NC1CCCCCC1)C(=O)NC1CCCC1 | -2.9%
92 | CC1(C)CCC(=O)N(c2ccccc2)C1=O | -3%
93 | Cc1ccc(-c2csc(=S)[nH]2)cc1 | -4%
94 | NC(=O)CC(NC(=O)Cc1ccc(Br)cc1)c1ccc(NC2CCC2)c([N+](=O)[O-])c1 (centres undefined) | -1.3%
